Test results from PubChem BioAssay.
Values joined by “and” are separate entries in the source; they are usually repeats but may differ in a detail not shown here. Equal values may be shown once. Active and inactive are the calls of the source.

Experiments:
[1] = optical density shifts of acrAB sulA E. coli – strain DRC41, OD650, 48 h, E. coli filamentation inducer project, primary screen (AID 1152); conditions: higher = more signal, called active from +8 up or from −8 down;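 also: E. coli MC1000 strain DRC41 lacking acrAB efflux pump and sulA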
[2] = probe aLefty1 binding on compound microarray – biochemical, small-molecule microarray, 635/667 nm fluorescence, primary screen (AID 1153); conditions: higher = more signal;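 also: score merges spot fluorescence with signal-to-noise ratio from the scanned slide images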
[3] = plasmodial surface anion channel blockers, osmotic lysis – cell-based, P. falciparum Indochina, OD700, 1 h, primary screen (AID 1154); conditions: P. falciparum Indochina infected RBC osmotic lysis, higher = more signal, called active from +8 up or from −8 down
[4] = plasmodial surface anion channel blockers, osmotic lysis – cell-based, P. falciparum Indochina, OD700, 2 h, primary screen (AID 1155);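 also: lysis reports solute entry through the parasite surface anion channel PSAC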; conditions: P. falciparum Indochina infected erythrocytes, higher = more signal, called active from +8 up or from −8 down
[5] = changes in parasitized red cell lysis, either direction – P. falciparum Indochina, OD700, 3 h, PSAC antagonist project, primary screen (AID 1156); conditions: P. falciparum-infected erythrocytes, osmotic lysis, higher = more signal, called active from +8 up or from −8 down
[6] = plasmodial surface anion channel blockers, osmotic lysis – cell-based, P. falciparum Indochina, OD700, 18 h, primary screen (AID 1157); conditions: P. falciparum Indochina infected erythrocytes, osmotic lysis OD700, 18 h; higher = more signal, called active from +8 up or from −8 down
[7] = S6 kinase pathway phospho-S6 level changes – cell-based, A549, cytoblot, luminescence, serum-stimulated, primary screen (AID 1158); conditions: 5 h, higher = more signal;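 also: serum-stimulated A549 lung adenocarcinoma cells; signal is phosphorylated S6 detected by cytoblot immunostaining with HRP secondary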
[8] = target: NADPH oxidase 2 (Homo sapiens) (UniProt P04839); assay: compounds shifting NOX2 Amplex Red fluorescence – cell-based, HEK293-NOX2, PMA-stimulated, NOX inhibitor project, primary screen (AID 1159); conditions: 45 min, higher = more signal, called active from +8 up or from −8 down; also: test concentration not given here
NADPH oxidase 2 (Homo sapiens), sequence (P04839 whole entry, looked up): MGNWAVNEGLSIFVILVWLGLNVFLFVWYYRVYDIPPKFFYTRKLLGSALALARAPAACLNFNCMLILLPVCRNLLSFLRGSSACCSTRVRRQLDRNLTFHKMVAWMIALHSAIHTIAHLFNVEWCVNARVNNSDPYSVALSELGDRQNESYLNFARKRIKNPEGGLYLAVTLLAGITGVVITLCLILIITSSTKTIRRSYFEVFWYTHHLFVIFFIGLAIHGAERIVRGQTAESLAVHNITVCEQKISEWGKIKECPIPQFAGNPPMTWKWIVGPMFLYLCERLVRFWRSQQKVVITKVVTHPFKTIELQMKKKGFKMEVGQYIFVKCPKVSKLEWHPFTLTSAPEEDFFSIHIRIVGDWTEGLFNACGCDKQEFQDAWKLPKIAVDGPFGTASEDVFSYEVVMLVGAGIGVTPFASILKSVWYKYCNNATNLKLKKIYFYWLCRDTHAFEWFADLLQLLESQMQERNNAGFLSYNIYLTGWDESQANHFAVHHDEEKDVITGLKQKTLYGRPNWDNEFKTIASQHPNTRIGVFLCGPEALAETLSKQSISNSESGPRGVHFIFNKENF

[9] = target: NADPH oxidase 4 (Homo sapiens) (UniProt Q9NPH5); assay: compounds shifting NOX4 Amplex Red fluorescence – cell-based, HEK293-NOX4, tetracycline-induced, NOX inhibitor project, primary screen (AID 1160); conditions: HEK293-NOX4, Amplex Red H2O2 fluorescence, 45 min; higher = more signal, called active from +8 up or from −8 down
NADPH oxidase 4 (Homo sapiens), sequence (Q9NPH5 whole entry, looked up): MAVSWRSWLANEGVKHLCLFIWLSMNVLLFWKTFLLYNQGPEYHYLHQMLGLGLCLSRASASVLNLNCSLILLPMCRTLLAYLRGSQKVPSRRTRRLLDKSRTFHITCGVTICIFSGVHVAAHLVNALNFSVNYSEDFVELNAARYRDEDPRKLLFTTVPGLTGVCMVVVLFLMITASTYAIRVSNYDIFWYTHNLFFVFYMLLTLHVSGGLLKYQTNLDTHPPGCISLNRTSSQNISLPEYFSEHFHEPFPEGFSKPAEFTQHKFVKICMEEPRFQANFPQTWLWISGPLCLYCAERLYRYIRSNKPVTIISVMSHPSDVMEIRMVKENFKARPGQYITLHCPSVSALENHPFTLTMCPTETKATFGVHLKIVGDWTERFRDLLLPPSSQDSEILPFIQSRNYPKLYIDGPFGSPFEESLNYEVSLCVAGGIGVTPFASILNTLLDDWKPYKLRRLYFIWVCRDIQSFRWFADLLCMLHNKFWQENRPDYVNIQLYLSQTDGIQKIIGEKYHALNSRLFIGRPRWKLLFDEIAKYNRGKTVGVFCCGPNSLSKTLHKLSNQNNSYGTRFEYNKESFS

[10] = target: NADPH oxidase 5 (Homo sapiens) (UniProt Q96PH1); assay: compounds shifting NOX5 Amplex Red fluorescence – cell-based, HEK293-NOX5, NOX inhibitor project, primary screen (AID 1161); conditions: HEK293-NOX5, ionomycin, 45 min, higher = more signal
NADPH oxidase 5 (Homo sapiens), sequence (Q96PH1 whole entry, looked up): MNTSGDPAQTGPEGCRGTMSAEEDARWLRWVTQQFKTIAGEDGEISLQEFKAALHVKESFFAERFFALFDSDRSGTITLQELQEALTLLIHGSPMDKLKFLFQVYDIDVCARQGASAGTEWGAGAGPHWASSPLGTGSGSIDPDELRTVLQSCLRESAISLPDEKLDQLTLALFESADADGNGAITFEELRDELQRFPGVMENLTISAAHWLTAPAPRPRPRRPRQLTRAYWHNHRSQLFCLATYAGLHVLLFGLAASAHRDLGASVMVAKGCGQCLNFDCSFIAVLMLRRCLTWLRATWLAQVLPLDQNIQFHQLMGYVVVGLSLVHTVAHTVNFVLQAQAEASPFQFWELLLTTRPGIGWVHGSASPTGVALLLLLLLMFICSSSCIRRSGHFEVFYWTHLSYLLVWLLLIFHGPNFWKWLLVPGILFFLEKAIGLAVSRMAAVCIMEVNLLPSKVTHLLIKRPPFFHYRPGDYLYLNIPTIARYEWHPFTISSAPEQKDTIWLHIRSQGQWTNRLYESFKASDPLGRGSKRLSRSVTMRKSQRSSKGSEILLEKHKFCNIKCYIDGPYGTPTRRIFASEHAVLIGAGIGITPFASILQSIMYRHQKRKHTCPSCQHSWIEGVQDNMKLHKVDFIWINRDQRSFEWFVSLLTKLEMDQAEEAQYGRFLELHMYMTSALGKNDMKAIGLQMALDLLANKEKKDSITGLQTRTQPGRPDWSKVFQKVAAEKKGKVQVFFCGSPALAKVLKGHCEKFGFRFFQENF

[11] = compound effects on lung adenocarcinoma cell viability – A549, calcein-AM fluorescence, 48 h, basal, profiling panel (AID 1162); conditions: higher = more signal; also: test concentration not given here
[12] = compound effects on differentiated 3T3-L1 adipocyte viability – cell-based, 3T3-L1 adipocytes, calcein-AM fluorescence, 48 h, basal, profiling panel (AID 1163); conditions: 3T3-L1 adipocytes viability, higher = more signal; also: test concentration not given here
[13] = compound effects on hepatocellular carcinoma cell viability – HepG2, calcein-AM fluorescence, 48 h, basal, profiling panel (AID 1164); conditions: higher = more signal; also: test concentration not given here
[14] = compound effects on multiple myeloma cell viability – MM1S, calcein-AM fluorescence, 48 h, basal, profiling panel (AID 1165); conditions: higher = more signal; also: test concentration not given here
[15] = calcein-AM signal in unstimulated myeloma cells – cell-based, calcein-AM fluorescence, 48 h, PK04 Diversity Set, profiling panel (AID 1166); conditions: RPMI8226 myeloma viability, higher = more signal;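 also: cells grown under basal conditions without added stimulus; test concentration not given here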
[16] = JC-1 mitochondrial signal, unstimulated HepG2 cells – cell-based, JC-1 fluorescence, 24 h, 100 nL compound, profiling panel (AID 1167); conditions: HepG2 mitochondrial potential, higher = more signal; also: test concentration not given here
[17] = JC-1 mitochondrial signal, unstimulated adipocytes – cell-based, JC-1 fluorescence, 3T3-L1 adipocytes, 24 h, 100 nL compound, profiling panel (AID 1168); conditions: JC-1 mitochondrial fluorescence, higher = more signal, called active from +8 up or from −8 down; also: test concentration not given here
[18] = JC-1 mitochondrial signal, unstimulated myeloma cells – cell-based, JC-1 fluorescence, RPMI8226, 24 h, 100 nL compound, profiling panel (AID 1169); conditions: JC-1 mitochondrial potential fluorescence, higher = more signal; also: test concentration not given here
[19] = JC-1 mitochondrial signal, unstimulated MM1S myeloma – cell-based, JC-1 fluorescence, 24 h, 100 nL compound, profiling panel (AID 1170); conditions: MM1S mitochondrial potential, higher = more signal; also: test concentration not given here
[20] = resazurin metabolic signal in A549 cells – cell-based, resazurin fluorescence, 24 h, PK04 Diversity Set, profiling panel (AID 1171); conditions: A549 viability, higher = more signal, called active from +8 up or from −8 down; also: test concentration not given here

Compound	z-score [1]	composite z-score [2]	z-score [3]	z-score [4]	z-score [5]	z-score [6]	z-score [7]	z-score [8]	z-score [9]	z-score [10]	z-score [11]	z-score [12]	z-score [13]	z-score [14]	z-score [15]	z-score [16]	z-score [17]	z-score [18]	z-score [19]	z-score [20]
C#CCCCON=C1C[C@@H](O)[C@@H](O)[C@@H]2[C@@H]3C(=O)N(C4CCCCC4)C(=O)[C@@H]3CC[C@H]12	0.747 (inactive)	-0.147	0.869 (inactive)	-0.68 (inactive)	0.403 (inactive)	-0.113 (inactive)	-0.126	-1.26 (inactive)	-0.426 (inactive)	-2.7	-0.0446	-0.277	1.15	0.471	-0.584	0.289	0.201 (inactive)	0.515	-0.353	0.108 (inactive)
CCCNC(=O)OC[C@H]1O[C@H](CCON=C(C)CCN2CCc3nc(-c4ccccc4)c(-c4ccccc4)cc3C2)C=C[C@@H]1Oc1ccc(OC)cc1	-1.29 (inactive)	-0.0054	1.77 (inactive)	0.454 (inactive)	0.571 (inactive)	0.441 (inactive)	0.0851	-0.473 (inactive)	-2.55 (inactive)	-2.17	1.18	0.723	0.27	-0.893	-0.794	4.79	-1.65 (inactive)	0.179	0.483	0.444 (inactive)
COC(=O)C1=C(C)N(Cc2ccccc2)[C@]23O[C@](C(=O)OC)(C(=O)N2[C@@H]1c1ccccc1)[C@@H](C(=O)OC)[C@H]3C(=O)OC	0.514 (inactive) and 0.184 (inactive)	-0.282 and -0.0011	0.295 (inactive) and 0.114 (inactive)	0.185 (inactive) and 0.319 (inactive)	0.285 (inactive) and -0.414 (inactive)	-0.022 (inactive) and 0.17 (inactive)	-0.046 and 0.635	1.8 (inactive) and -0.506 (inactive)	-1.42 (inactive) and -0.0445 (inactive)	0.371 and 0.422	1.59 and 1.67	-0.0502 and -0.386	0.209 and 1.32	0.185 and 0.568	0.248 and 0.636	0.345 and 0.106	0.225 (inactive) and 1.49 (inactive)	-0.866 and 0.532	-0.142 and -0.237	0.415 (inactive) and -0.804 (inactive)
C=CCN(C(=O)C(c1cccs1)N(C(=O)/C=C\C(=O)O)C(C)(C)CO)C(C)(C)C (stereo not given)	2.48 (inactive) and 1.85 (inactive)	-0.0647 and -0.103	-0.534 (inactive) and -0.537 (inactive)	-1.13 (inactive) and -0.574 (inactive)	-0.936 (inactive) and -0.092 (inactive)	-1.37 (inactive) and -0.725 (inactive)	1.6 and 0.974	-0.192 (inactive) and -0.0748 (inactive)	-0.755 (inactive) and -0.588 (inactive)	0.163 and 0.51	0.923 and 0.435	0.373 and 0.179	1.24 and 1.74	0.151 and 1.58	-0.161 and 0.234	1.04 and 1.38	0.19 (inactive) and 0.713 (inactive)	-0.82 and 0.0107	0.0872 and 0.0595	-0.465 (inactive) and -0.596 (inactive)
C=CCN(C(=O)C1N(CCOCCO)C(=O)C2C(C(=O)O)C3C=CC21O3)C(C)(C)C (stereo not given)	-0.265 (inactive) and -0.45 (inactive)	-0.161 and -0.695	0.901 (inactive) and -0.5 (inactive)	0.264 (inactive) and 0.438 (inactive)	-0.944 (inactive) and -0.84 (inactive)	-0.305 (inactive) and -0.108 (inactive)	0.0267 and 0.353	0.388 (inactive) and 0.883 (inactive)	0.292 (inactive) and -0.3 (inactive)	1.19 and -0.295	-0.186 and -0.328	0.0948 and -1.23	0.108 and 0.442	1.01 and 0.916	-0.114 and 0.817	-0.58 and -0.767	-0.693 (inactive) and -0.523 (inactive)	-0.691 and 0.591	1.93 and 0.501	0.161 (inactive) and -0.73 (inactive)
O=c1n(-c2ccccc2)c(=O)n2n1CC[C@@H]1C(=NOC[C@@H](O)COCc3ccco3)[C@H]3O[C@H]3[C@@H](O)[C@@H]12	-1.09 (inactive) and -0.282 (inactive)	-0.0464 and -0.0626	1.17 (inactive) and 0.288 (inactive)	-0.603 (inactive) and 0.191 (inactive)	1.74 (inactive) and 0.238 (inactive)	-2.3 (inactive) and 0.0983 (inactive)	0.473 and -0.975	1.06 (inactive) and 0.176 (inactive)	0.113 (inactive) and -2.01 (inactive)	1.33 and -0.41	-1.18 and 0.202	0.581 and -0.304	-0.0728 and -0.713	0.256 and -0.207	-0.246 and -0.624	-0.16 and -1.1	0.127 (inactive) and -1.22 (inactive)	-0.135 and 0.0289	0.181 and -0.00804	-1.03 (inactive) and -0.872 (inactive)
